Results taken from PubChem BioAssay.
The source made the active and inactive calls.

How the values were obtained:
Albumin (Bos taurus) = Albumin (Bos taurus) (UniProt P02769); experiment: bovine serum albumin binders on microarray, profiling panel, artefact control for SMM control protein annotation, biochemical, small-molecule microarray, Alexa647 label, 635/667 nm fluorescence (AID 1118); conditions: BSA-A647 binding, fluorescence 635 nm, higher = more signal;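 also: score merges 667 nm emission intensity and signal-to-noise per printed compound spot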
[1] = small-molecule microarray binders of probe aXIP, primary screen, biochemical, NeuroSMM set, 635/667 nm fluorescence (AID 1119); conditions: higher = more signal, called active from +8 up or from −8 down;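 also: probe is the protein aXip251-270 applied at 1 µg/mL to compound-printed slides; binding of probe to printed compounds measured as 667 nm fluorescence plus signal to noise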
[2] = small-molecule binders of probe aNOTCH3, primary screen, biochemical, small-molecule microarray, 635/667 nm fluorescence (AID 1120); conditions: higher = more signal;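 also: probe is a biotin-tagged antibody raised against NOTCH3 rather than NOTCH3 protein; score merges spot fluorescence near 667 nm with spot signal to noise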
[3] = small-molecule binders of probe aNOTCH2, primary screen, biochemical, small-molecule microarray, 635/667 nm fluorescence (AID 1121); conditions: higher = more signal;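 also: score merges feature fluorescence read at 667 nm with its signal to noise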
[4] = biological target: Carbonic anhydrase 2 (Homo sapiens) (UniProt P00918); experiment: CAII small-molecule binders, profiling panel, biochemical, small-molecule microarray, Alexa647-labelled CAII (AID 1122); conditions: CAII-A647 binding fluorescence, higher = more signal
[5] = COS7 lysate on small-molecule microarray, probe aHis, 635 nm (AID 1123); conditions: COS7 cell lysate, fluorescence, higher = more signal;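 also: z-score combines 667nm fluorescence intensity with signal-to-noise per printed compound spot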
[6] = compound binding in COS7 lysate, probe aLAP1, primary screen, cell lysate, small-molecule microarray (AID 1124); conditions: probe aLAP1, fluorescence, higher = more signal;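 also: lysate comes from COS7 cells expressing LAP1 and is applied at 0.3 µg/mL; score merges spot fluorescence near 667 nm with signal-to-noise over triplicate slides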
Sam68 (KHDRBS1) = experiment: Sam68 small-molecule binders, primary screen, biochemical, small-molecule microarray, 635 nm fluorescence (AID 1125); conditions: small-molecule microarray binding, higher = more signal;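 also: score merges 667 nm channel intensity with signal to noise over triplicate slides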
[7] = system: Chordin-like protein 2 (CHRDL2); experiment: CHRDL2 small-molecule binders, primary screen, biochemical, small-molecule microarray, 635 nm fluorescence (AID 1126); conditions: small-molecule microarray binding, fluorescence 635 nm; higher = more signal;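 also: printed compound slides probed with Chrdl2 protein at 4 µg/mL for 1 h at 4 C; score merges 667 nm emission intensity with signal to noise over three replicate slides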
[8] = biological target: Concanavalin-A (Canavalia ensiformis) (UniProt P02866); experiment: ConA small-molecule binders, primary screen, artefact control for SMM control protein annotation, biochemical, small-molecule microarray, Alexa647 label, 635 nm (AID 1127); conditions: ConA-A647 binding fluorescence, higher = more signal;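 also: z combines 667 nm emission intensity with signal-to-noise across three replicate slides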
[9] = anti-His antibody binders, primary screen, artefact control for SMM control protein annotation, biochemical, small-molecule microarray, 635 nm fluorescence (AID 1128); conditions: anti-His Alexa647 antibody binding, higher = more signal;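 also: score merges feature fluorescence with signal-to-noise for each printed compound spot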
[10] = system: Human papillomavirus type 1a E7 protein (residues 1-88); experiment: HPV1a E7 small-molecule binders, primary screen, biochemical, small-molecule microarray, residues 1-88, 635 nm (AID 1129); conditions: small-molecule microarray binding, fluorescence 635 nm; higher = more signal
[11] = biological target: Focal adhesion kinase 1 (Homo sapiens) (UniProt Q05397); experiment: small-molecule microarray binders of FAK, primary screen, biochemical, 635/667 nm fluorescence, BSA, DTT (AID 1130); conditions: PTK2 binding, 635 nm fluorescence, higher = more signal;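 also: composite of spot emission at 667 nm and signal to noise over triplicate slides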
[12] = system: Fibrinogen (Alexa647-labelled); experiment: fibrinogen binders on compound microarrays, profiling panel, artefact control for SMM control-protein annotation, biochemical, small-molecule microarray, 635/667 nm fluorescence (AID 1131); conditions: fibrinogen-A647 binding fluorescence, higher = more signal;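 also: z-score merges 667 nm fluorescence with per-spot signal-to-noise over triplicate slides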
[13] = biological target: Follistatin (Homo sapiens) (UniProt P19883); experiment: follistatin binders on small-molecule microarrays, primary screen, biochemical, small-molecule microarray, 635/667 nm fluorescence (AID 1132); conditions: FST binding, 635 nm fluorescence, higher = more signal
[14] = biological target: Fibroblast growth factor 2 (Homo sapiens) (UniProt P09038); experiment: FGF2 binders on small-molecule microarrays, primary screen, biochemical, small-molecule microarray, 635/667 nm fluorescence (AID 1133); conditions: small-molecule microarray binding, FGF2, fluorescence 635/667; higher = more signal
[15] = mitochondrial membrane potential change in A549 cells, profiling panel, cell-based, JC-1 fluorescence, basal, 24 h, 100 nL (AID 1138); conditions: higher = more signal;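 also: A549 lung adenocarcinoma cells under basal conditions with no added stimulus; test concentration not given here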
Lefty1 = Lefty1 binders on small-molecule microarrays, primary screen, biochemical, small-molecule microarray, 635/667 nm fluorescence (AID 1139); conditions: small-molecule microarray binding, fluorescence 635/667; higher = more signal
[16] = system: wheat germ agglutinin (Triticum aestivum), Alexa647-labelled; experiment: wheat germ agglutinin binders on compound microarrays, profiling panel, artefact control for SMM control-protein annotation, biochemical, small-molecule microarray, 635/667 nm fluorescence (AID 1140); conditions: WGA-A647 binding, 635 nm fluorescence, higher = more signal;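 also: score merges 667 nm feature emission with signal to noise over triplicate slides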
[17] = biological target: Luciferin 4-monooxygenase (Photinus pyralis) (UniProt P08659); experiment: firefly luciferase enzyme inhibitors, primary screen, biochemical, luminescence, purified enzyme, 2006 set (AID 1141); conditions: SteadyGlo luminescence, 30 min, higher = more signal, called active from +8 up or from −8 down;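 also: cell-free assay with purified firefly luciferase at 100 ng per well in PBS; test concentration not given here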
Chain of Luciferin 4-monooxygenase (Photinus pyralis) (P08659 whole entry, looked up): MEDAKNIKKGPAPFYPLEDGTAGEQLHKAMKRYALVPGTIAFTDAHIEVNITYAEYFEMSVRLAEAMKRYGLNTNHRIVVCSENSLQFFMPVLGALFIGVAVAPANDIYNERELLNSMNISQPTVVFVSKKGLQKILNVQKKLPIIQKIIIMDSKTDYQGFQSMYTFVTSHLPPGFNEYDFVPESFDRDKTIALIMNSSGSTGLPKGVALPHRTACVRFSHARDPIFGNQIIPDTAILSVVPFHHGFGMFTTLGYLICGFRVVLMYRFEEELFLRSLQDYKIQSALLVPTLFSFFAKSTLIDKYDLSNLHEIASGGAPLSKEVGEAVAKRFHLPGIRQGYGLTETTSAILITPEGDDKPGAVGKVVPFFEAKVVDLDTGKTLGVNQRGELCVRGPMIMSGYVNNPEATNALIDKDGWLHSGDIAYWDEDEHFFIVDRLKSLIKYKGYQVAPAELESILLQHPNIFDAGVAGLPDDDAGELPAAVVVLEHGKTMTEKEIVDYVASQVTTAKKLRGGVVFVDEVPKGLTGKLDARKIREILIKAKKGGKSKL

Chain of Fibroblast growth factor 2 (Homo sapiens) (P09038 whole entry, looked up): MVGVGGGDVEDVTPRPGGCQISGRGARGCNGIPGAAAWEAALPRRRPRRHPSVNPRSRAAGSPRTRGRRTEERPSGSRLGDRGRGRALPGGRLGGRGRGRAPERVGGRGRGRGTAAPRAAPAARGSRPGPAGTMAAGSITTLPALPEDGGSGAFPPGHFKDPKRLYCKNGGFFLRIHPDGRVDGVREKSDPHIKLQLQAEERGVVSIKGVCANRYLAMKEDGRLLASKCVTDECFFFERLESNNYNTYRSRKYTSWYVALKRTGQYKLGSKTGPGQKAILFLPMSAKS
Chain of Follistatin (Homo sapiens) (P19883 whole entry, looked up): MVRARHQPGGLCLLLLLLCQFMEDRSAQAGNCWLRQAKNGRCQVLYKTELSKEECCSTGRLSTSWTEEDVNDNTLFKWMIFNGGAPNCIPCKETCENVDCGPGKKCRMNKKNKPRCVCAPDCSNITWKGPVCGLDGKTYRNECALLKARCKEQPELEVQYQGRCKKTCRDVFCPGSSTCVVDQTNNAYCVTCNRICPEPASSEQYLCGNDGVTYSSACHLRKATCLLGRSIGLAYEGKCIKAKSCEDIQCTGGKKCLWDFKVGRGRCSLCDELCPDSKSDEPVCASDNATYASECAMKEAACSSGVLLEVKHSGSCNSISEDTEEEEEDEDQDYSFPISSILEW
Chain of Focal adhesion kinase 1 (Homo sapiens) (Q05397 whole entry, looked up): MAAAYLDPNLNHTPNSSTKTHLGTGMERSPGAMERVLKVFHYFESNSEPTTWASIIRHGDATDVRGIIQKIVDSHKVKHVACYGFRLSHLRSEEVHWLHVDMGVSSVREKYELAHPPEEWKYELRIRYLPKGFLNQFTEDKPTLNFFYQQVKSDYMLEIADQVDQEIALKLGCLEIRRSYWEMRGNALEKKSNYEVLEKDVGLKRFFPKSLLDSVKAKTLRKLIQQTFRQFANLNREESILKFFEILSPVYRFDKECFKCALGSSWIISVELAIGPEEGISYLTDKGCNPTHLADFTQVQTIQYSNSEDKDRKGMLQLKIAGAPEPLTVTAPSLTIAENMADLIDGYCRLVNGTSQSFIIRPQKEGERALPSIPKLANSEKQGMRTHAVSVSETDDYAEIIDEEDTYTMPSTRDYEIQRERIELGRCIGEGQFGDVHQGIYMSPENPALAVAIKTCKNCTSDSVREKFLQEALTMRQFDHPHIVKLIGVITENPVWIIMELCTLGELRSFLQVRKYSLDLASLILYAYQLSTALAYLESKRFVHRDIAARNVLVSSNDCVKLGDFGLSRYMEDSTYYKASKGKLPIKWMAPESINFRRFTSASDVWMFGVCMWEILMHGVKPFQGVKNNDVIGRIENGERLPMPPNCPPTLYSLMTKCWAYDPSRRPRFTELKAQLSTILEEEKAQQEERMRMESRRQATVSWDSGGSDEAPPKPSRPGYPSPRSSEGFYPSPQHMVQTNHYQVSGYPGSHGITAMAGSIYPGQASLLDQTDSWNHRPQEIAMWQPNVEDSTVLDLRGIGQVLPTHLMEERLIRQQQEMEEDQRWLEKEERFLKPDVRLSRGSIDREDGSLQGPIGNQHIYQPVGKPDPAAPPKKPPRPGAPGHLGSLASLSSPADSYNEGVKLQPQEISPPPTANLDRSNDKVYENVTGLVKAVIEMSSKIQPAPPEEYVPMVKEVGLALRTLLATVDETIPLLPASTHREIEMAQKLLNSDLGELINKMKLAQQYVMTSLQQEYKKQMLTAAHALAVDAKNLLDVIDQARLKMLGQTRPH
Chain of Concanavalin-A (Canavalia ensiformis) (P02866 whole entry, looked up): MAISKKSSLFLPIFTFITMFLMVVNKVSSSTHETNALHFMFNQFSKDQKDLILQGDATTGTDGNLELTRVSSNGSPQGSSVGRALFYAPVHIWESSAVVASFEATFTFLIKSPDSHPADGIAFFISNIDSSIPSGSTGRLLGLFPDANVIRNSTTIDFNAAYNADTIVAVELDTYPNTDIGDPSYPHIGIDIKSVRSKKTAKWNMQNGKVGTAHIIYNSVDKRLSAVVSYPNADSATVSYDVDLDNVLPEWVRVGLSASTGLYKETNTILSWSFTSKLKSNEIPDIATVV
Chain of Albumin (Bos taurus) (P02769 whole entry, looked up): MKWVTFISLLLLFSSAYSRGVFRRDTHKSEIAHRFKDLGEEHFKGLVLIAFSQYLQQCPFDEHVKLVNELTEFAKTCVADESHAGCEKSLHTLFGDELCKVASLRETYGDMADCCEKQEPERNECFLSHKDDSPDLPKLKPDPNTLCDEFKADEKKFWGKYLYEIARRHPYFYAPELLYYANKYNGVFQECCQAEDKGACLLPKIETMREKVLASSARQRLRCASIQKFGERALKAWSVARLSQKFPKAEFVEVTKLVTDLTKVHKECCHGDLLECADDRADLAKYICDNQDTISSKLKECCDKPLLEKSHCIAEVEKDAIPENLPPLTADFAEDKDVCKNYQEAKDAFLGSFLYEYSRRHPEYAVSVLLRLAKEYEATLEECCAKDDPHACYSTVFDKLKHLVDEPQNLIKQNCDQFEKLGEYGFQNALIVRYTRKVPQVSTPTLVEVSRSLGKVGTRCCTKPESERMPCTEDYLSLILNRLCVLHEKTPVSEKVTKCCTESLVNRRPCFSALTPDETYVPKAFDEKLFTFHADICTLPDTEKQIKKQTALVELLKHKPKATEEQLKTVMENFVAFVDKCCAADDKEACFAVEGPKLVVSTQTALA

SMILES	composite z-score (Albumin (Bos taurus))	composite Z-score [1]	composite z-score [2]	composite z-score [3]	composite z-score [4]	composite z-score [5]	composite z-score [6]	composite z-score (Sam68 (KHDRBS1))	composite z-score [7]	composite z-score [8]	composite z-score [9]	composite z-score [10]	composite z-score [11]	composite z-score [12]	composite z-score [13]	composite z-score [14]	z-score [15]	composite z-score (Lefty1)	composite z-score [16]	z-score [17]
CON=C(C)CCN1CCCCc2nc(C)c(C)cc21	-0.16	0.414 (inactive)	0.245	0.0207	0.53	-0.0845	-0.244	0.119	0.873	-0.116	0.229	-0.27	0.145	0.582	0.925	0.644	1.19	1.05	0.495	-0.518 (inactive)
C[C@H]1CC[C@H]2C(=O)OC(COc3ccc(C(C)(C)C)cc3)CN2[C@@H]1c1ccc(Br)cc1 (stereo not given in full)	0.654	0.455 (inactive)	-0.165	-0.189	0.267	1.42	0.2	0.961	0.186	1.02	0.148	1.15	0.29	0.819	0.312	0.118	1.28	0.334	0.264	-1.37 (inactive)
O=C1[C@H]2[C@H]3[C@H](O)[C@H](O)CC(=NOC[C@@H](O)COCc4ccco4)[C@@H]3CC[C@H]2C(=O)N1Cc1ccccc1	-0.123	-0.0662 (inactive)	0.121	-0.102	0.552	0.654	0.173	1.3	1.4	-0.193	0.381	1.26	0.728	-0.956	1.37	0.962	0.0705	0.941	0.265	1.2 (inactive)
O=C(NN=C1C[C@@H](O)[C@@H](O)[C@@H]2[C@@H]3C(=O)N(Cc4ccc5c(c4)OCO5)C(=O)[C@@H]3CC[C@@H]12)OCc1ccccc1	0.544	0.536 (inactive)	-0.0377	-0.0817	-0.141	-0.357	0.0507	-0.449	-0.0473	-0.0653	0.921	0.0191	0.28	0.057	-0.137	-0.0806	-0.734	-0.257	0.227	1.02 (inactive)
CC[C@@H](c1ccccc1)n1c(=O)n2n(c1=O)[C@H]1[C@H](O)[C@@H]3O[C@@H]3C(=NOCc3ccccc3)[C@H]1CC2	0.536	-0.558 (inactive)	0.0306	-0.203	0.178	0.423	-0.502	0.0843	0.283	0.966	0.274	0.0875	-0.207	0.931	0.598	0.373	-1.14	0.65	0.676	0.0145 (inactive)
CC(=O)OC[C@H]1O[C@@H](ON=C(C)CCN2CCCCc3nc(C)c(C)cc32)[C@H](OC(C)=O)[C@@H](OC(C)=O)[C@@H]1OC(C)=O	0.536	-0.288 (inactive)	0.0282	-0.115	0.163	0.773	-0.0796	1.29	1.27	0.289	0.914	0.329	-0.0665	0.736	0.89	1.14	-0.66	1.17	0.162	0.949 (inactive)
COC(=O)[C@@H]1CC[C@H](C)[C@@H](c2ccc(Br)cc2)N1	-0.109	1.22 (inactive)	0.086	0.0037	0.665	0.878	-0.243	-1.39	0.322	-0.197	0.426	-1.3	1.38	0.102	-0.291	-0.21	0.0492	-0.04	-0.197	-0.464 (inactive)
O=C1[C@H]2[C@H]3[C@H](O)[C@H](O)CC(=NO[C@@H]4O[C@H](CO)[C@@H](O)[C@H](O)[C@H]4O)[C@H]3CC[C@H]2C(=O)N1c1ccc(F)cc1F	-0.168	-0.463 (inactive)	0.196	-0.177	-0.556	-0.258	0.0482	1.07	-0.819	-1.06	-1.26	-0.162	0.633	0.192	-1.22	0.502	-0.352	-0.152	-0.052	1.42 (inactive)
COC(=O)[C@H](C)NC(=O)CCC1CC(OC(=O)NCc2ccc3c(c2)OCO3)CC2(CCCC(COC(=O)NCCC(C)C)O2)O1 (stereo not given in full)	0.492	-0.436 (inactive)	0.0488	-0.114	0.226	0.891	-0.308	1.31	0.0784	0.0667	0.363	0.63	0.73	0.87	0.831	0.531	-0.822	1.25	0.0551	0.977 (inactive)
CCN1C(=O)[C@H]2[C@H]3[C@H](O)[C@H](O)CC(=NO[C@H](C)c4cn([C@H](CO)Cc5ccccc5)nn4)[C@@H]3CC[C@H]2C1=O	0.818	0.444 (inactive)	0.0539	-0.135	0.412	0.785	1.39	1.1	-0.0064	1.05	3.76	1.07	0.454	0.932	0.758	0.474	-0.00321	0.734	1.15	0.275 (inactive)
CON=C(C)CCC(=O)OC[C@H]1O[C@H](C#Cc2ccccc2)C=C[C@@H]1Oc1ccc(C)cc1	0.468	-0.054 (inactive)	-0.0111	-0.0751	0.263	0.661	0.232	0.626	0.479	0.491	0.377	0.54	0.122	0.354	0.398	0.344	-0.656	0.569	0.279	-3.61 (inactive)
